Experimental data published in the supplement of paper PMC10720658.
± gives the standard deviation of the averaged measurements.

These molecules were tested on AEK1 (Tb927.3.2440) (assay: percent reduction in TR-FRET probe signal relative to DMSO control; higher = stronger displacement of ATP-site probe (binding)). Settings: 1 µM; incubation time 1 h.
With `CC(C)(C)n1nc(-c2ccc(Cl)cc2)c2c(N)ncnc21` the “percent reduction in TR-FRET probe signal” value (from here on “percent reduction”) was -1.96 ± 9.6%.
`O=C1Nc2cc(Br)ccc2/C1=C1/Nc2ccccc2/C1=N\O` was tested, and the “percent reduction” value was 2.19 ± 11%.
For `CNC(=O)c1nn(C)c2c1C(C)(C)Cc1cnc(Nc3ccc(N4CCN(C)CC4)cc3)nc1-2`, the “percent reduction” value was -3.55 ± 7.5%.
For `COc1cc(Nc2ncc(F)c(Nc3ccc4c(n3)NC(=O)C(C)(C)O4)n2)cc(OC)c1OC.O=S(=O)(O)c1ccccc1`, the “percent reduction” value was 85.4 ± 8%.
`C[C@@H]1COCCN1c1cc(C2(S(C)(=N)=O)CC2)nc(-c2ccnc3[nH]ccc23)n1` (stereo partly specified) was tested, and the “percent reduction” value was 8.44 ± 6%.
With `C#Cc1cccc(Nc2ncnc3cc4c(cc23)OCCOCCOCCO4)c1` [Icotinib] the “percent reduction” value was -5.67 ± 19%.
`CNC(=O)c1cccc(-c2ccc3c(N4CCOC[C@@H]4C)nc(N4CCOC[C@@H]4C)nc3n2)c1` [Vistusertib (AZD2014)] was tested, and the “percent reduction” value was 9.57 ± 9.3%.
With `CC(=O)Nc1cccc(-n2c(=O)n(C3CC3)c(=O)c3c(Nc4ccc(I)cc4F)n(C)c(=O)c(C)c32)c1` the “percent reduction” value was 4.31 ± 12%.
In the case of `CN1CCC(COc2cnc(-c3cccc(Cn4nc(-c5cccc(C#N)c5)ccc4=O)c3)nc2)CC1`, the “percent reduction” value is reported as 6 ± 15%.
In the case of `COc1ccc(S(=O)(=O)N(C(C)=O)c2ccccc2/C=C/c2cc[n+]([O-])cc2)cc1`, the “percent reduction” value is reported as -0.117 ± 12%.
In the case of `O=C1NC(=O)[C@@H](c2cn3c4c(cccc24)CCC3)[C@@H]1c1c[nH]c2ccccc12` [Tivantinib (ARQ 197)], the “percent reduction” value is reported as 5.86 ± 12%.
For `C[C@@H](Oc1cc(-c2cnn(C3CCNCC3)c2)cnc1N)c1c(Cl)ccc(F)c1Cl`, the “percent reduction” value was 35.4 ± 13%.
In the case of `Cc1c(F)cc(C(=O)NC2CC2)cc1-c1ccc(C(=O)NCC(C)(C)C)cn1`, the “percent reduction” value is reported as -10 ± 9.6%.
`CS(=O)(=O)c1cccc(CNc2nc(Nc3ccc4c(c3)CCC(=O)N4)ncc2C(F)(F)F)c1` was tested, and the “percent reduction” value was 39.5 ± 13%.
With `C=CC(=O)Nc1cccc(Nc2nc(Nc3ccc(OCCOC)cc3)ncc2F)c1` the “percent reduction” value was -0.667 ± 7.7%.
For `COc1cc2ncnc(Nc3cccc(Cl)c3)c2cc1OC` [AG-1478 (Tyrphostin AG-1478)], the “percent reduction” value was 0.453 ± 6.3%.
In the case of `CC[C@@H]1C(=O)N(C)c2cnc(Nc3ccc(C(=O)NC4CCN(C)CC4)cc3OC)nc2N1C1CCCC1`, the “percent reduction” value is reported as -1.92 ± 12%.
With `CN1CCN(c2ccc3nc(-c4c(N)c5c(F)cccc5[nH]c4=O)[nH]c3c2)CC1` [Dovitinib (TKI-258, CHIR-258)] the “percent reduction” value was 16.9 ± 16%.
`CC1=C(C(=O)Nc2cc3cn[nH]c3cc2F)C(c2ccc(C(F)(F)F)cc2)CC(=O)N1` (stereo unspecified) was tested, and the “percent reduction” value was -2.47 ± 11%.
In the case of `CNC(=O)Nc1ccc(-c2nc(N3CC4CCC(C3)O4)c3cnn(C4CCC5(CC4)OCCO5)c3n2)cc1`, the “percent reduction” value is reported as -1.55 ± 9.3%.
In the case of `O=C(Nc1cc(C(F)(F)F)cc(C(F)(F)F)c1)c1cc(Cl)ccc1O`, the “percent reduction” value is reported as 8.68 ± 3.7%.
For `Cc1c(NC(=O)OC[C@@H]2COCCN2)cn2ncnc(Nc3ccc4c(cnn4Cc4cccc(F)c4)c3)c12`, the “percent reduction” value was -10.7 ± 4.8%.
In the case of `CCc1nc(-c2cccc(C)c2)c(-c2ccnc(NC(=O)c3ccccc3)c2)s1`, the “percent reduction” value is reported as -2.96 ± 11%.
`O=C1NC(=O)/C(=C/c2ccc(-c3ccc(F)cc3O)o2)S1` was tested, and the “percent reduction” value was 16 ± 24%.
`CCN1CCN(Cc2ccc(Nc3ncc(F)c(-c4cc(F)c5nc(C)n(C(C)C)c5c4)n3)nc2)CC1` was tested, and the “percent reduction” value was -4.88 ± 6.8%.
In the case of `CN([C@@H](Cc1ccc(OS(=O)(=O)c2cccc3cnccc23)cc1)C(=O)N1CCN(c2ccccc2)CC1)S(=O)(=O)c1cccc2cnccc12`, the “percent reduction” value is reported as 0.31 ± 8.8%.
For `NC[C@@](O)(c1ccc(Cl)cc1)c1ccc(-c2cn[nH]c2)cc1`, the “percent reduction” value was 11 ± 16%.
`Cl.Cl.Fc1cc(-c2cccc3ncc(-c4cnn(C5CCNCC5)c4)nc23)cc(F)c1CN1CCOCC1` was tested, and the “percent reduction” value was 10.7 ± 13%.
For `COC(=O)Nc1ccc(-c2nc(N3CCOCC3)c3cnn(C4CCN(C(=O)OC)CC4)c3n2)cc1`, the “percent reduction” value was -6.41 ± 11%.
In the case of `CCN1CCN(Cc2ccc(-c3cc4c(N[C@H](C)c5ccccc5)ncnc4[nH]3)cc2)CC1`, the “percent reduction” value is reported as 12.6 ± 16%.
`CO[C@H]1C[C@@H]2CC[C@@H](C)[C@@](O)(O2)C(=O)C(=O)N2CCCC[C@H]2C(=O)O[C@H]([C@@H](C)C[C@@H]2CC[C@@H](OCCO)[C@H](OC)C2)CC(=O)[C@H](C)/C=C(\C)[C@@H](O)[C@@H](OC)C(=O)[C@H](C)C[C@H](C)/C=C/C=C/C=C/1C` [Everolimus (RAD001)] was tested, and the “percent reduction” value was -14.9 ± 8.4%.
